Test results taken from ChEMBL document CHEMBL1157539, “Thousands of chemical starting points for antimalarial lead identification” (Nature, 2010).

system: HepG2; test: GSK_TCMDC: Percent inhibition of human HepG2 cell line. Test compounds present at 10uM.; type: functional

Row | SMILES | Inhibition [%]
1 | COc1c(C2CCN(CCCCNC(=O)c3ccc(-c4ccc(Cl)cc4)c(OCCN(C)C)c3)CC2)ccc2c1CCCC2 | 100
2 | Cn1cnc(CCNC(=O)c2ccc(-c3cccc(-c4nc5cc(F)ccc5[nH]4)c3)cc2)c1 | 23
3 | CCN(CCCN1CCCCC1)c1cc(C)nc(Nc2cccc(OC(F)(F)F)c2)n1.O=C(O)C(F)(F)F | 32
4 | CC(Nc1ccc2c(c1)CCC2)C(=O)Nc1cc(C(F)(F)F)ccc1N1CCOCC1 (stereo unspecified) | 0
5 | CN1CCC(NCc2ccc(-c3ccc(Cl)cc3)cc2)CC1 | 50
6 | CN(C)CCNCc1cccc(-c2ccc3c(Nc4ccc(Oc5ccccc5)cc4)ccnc3c2)c1 | 31
7 | CN(C)c1ccc(-c2csc(C(=O)NC3CCN(CCC(C)(C)C)C3)c2)cc1.O=C(O)C(F)(F)F (stereo unspecified) | 20
8 | CN(C)CCN(C)Cc1cccc(-c2ccc3c(Nc4cc(O)c(Cl)cc4F)ccnc3c2)c1 | 14
9 | O=C(/C=C/c1ccc(Cl)c(Cl)c1)NCCCCCN1CCC(C(=O)Nc2ccc3c(c2)OCO3)CC1 | 18
10 | Cc1cc(=O)c(-c2ccc(OCc3ccc(OC(F)(F)F)cc3)cc2)c(C)[nH]1 | 3
11 | Cc1ccc(C2=NNC3(S2)C(=O)N(C)c2ccccc23)cc1 (stereo unspecified) | 36
12 | CS(=O)(=O)O.FC(F)(F)COc1c(CCNCCCCNCCc2ccc3ccccc3c2OCC(F)(F)F)ccc2ccccc12 | 99
13 | COc1cc(F)c2ncc(Cl)c([C@@H](O)CN3CCC(NCc4ccc5c(n4)NC(=O)CO5)CC3)c2c1.Cl | 12
14 | CCCCCN1CCCCC(NS(=O)(=O)c2ccc(C(=O)Nc3cccc(C(F)(F)F)c3)cc2)C1.O=C(O)C(F)(F)F (stereo unspecified) | 14
15 | CCCCCCn1c(Sc2ccc(C#N)c([N+](=O)[O-])c2)nnc1-c1ccc(OC)cc1 | 19
16 | CCOc1cc(C(C)C)ccc1N1CCN(CCCCNC(=O)c2ccc(NC(=O)c3ccc(Cl)cc3)cc2)CC1 | 28
17 | COc1ccc(Br)cc1C1Nc2ccc3ccccc3c2C2=C1C(=O)CC(c1ccccc1)C2 (stereo unspecified) | 25
18 | Cc1nc2ccc(-c3ccc(OC(F)(F)F)cc3)cc2c(O)c1C#N | 0
19 | COc1ccc2c(c1)S(=O)(=O)N=C(N1CCCC1c1ccc(Cl)c(Cl)c1)N2C.O=C(O)C(F)(F)F (stereo unspecified) | 0
20 | CC(=O)Nc1ccc(C(=O)NC2CCN(c3ccnc4cc(Cl)ccc34)CC2)cc1.O=C(O)C(F)(F)F | 5
21 | C#CCN(Cc1cc2c(=O)[nH]c(N)nc2cc1C)c1ccc(C(=O)N[C@@H](CCC(=O)O)C(=O)O)cc1 | 28
22 | CCN(CC)CCNc1nccc(N(C)c2ccc(NC(=O)Nc3cc(C(F)(F)F)ccc3F)cc2)n1.O=C(O)C(F)(F)F | 74
23 | Cc1cccc(Cl)c1S(=O)(=O)Nc1cccc(CCN2CCC(N3CCCCC3)CC2)c1 | 34
24 | COc1cc(NC(=O)Nc2cc(C)nc3ccccc23)cc(OC)c1 | 5
25 | Cc1cc(C(F)(F)F)n2nc(C(=O)N(Cc3cncn3Cc3cccc(F)c3)CC3CC3)cc2n1 | 0
26 | O=C(Nc1cccc(CN2CCCN(Cc3ccc(O)cc3)CC2)c1)c1cccc(F)c1.O=C(O)C(F)(F)F | 22
